Compound activity (PubChem)
GPR151 ag – human GPR151 activation. Q8TDV0. PathHunter beta-arrestin GPR151 cells, luminescence. activation, % at 11.2 µM. 1% of 650,000 active. AID 1508602; in the data active = activation above about 4.9%;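 note: 0% = median of compound wells and 100% = cells with positive control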
MITF inh – human MITF inhibition, primary screen. AlphaScreen MITF homodimerization, bead proximity signal. inhibition, % at 2.6 µM. AID 1259374. 0.91% of 650,000 active. O75030; in the data active = inhibition above about 50%;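 note: 0% = vehicle wells with protein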
FBW7 act – human FBW7 E3 ligase activation, primary screen; Q969H0; AlphaScreen FBW7–phospho-cyclin E peptide binding, activator screen; normalized activity (activation), % at 26.1 µM; 0.13% of 650,000 active; AID 1259310; in the data active = normalized activity above about 1.9%;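 note: purified mutant Fbw7 with reduced substrate affinity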
Target sequence (Q969H0 whole entry, looked up): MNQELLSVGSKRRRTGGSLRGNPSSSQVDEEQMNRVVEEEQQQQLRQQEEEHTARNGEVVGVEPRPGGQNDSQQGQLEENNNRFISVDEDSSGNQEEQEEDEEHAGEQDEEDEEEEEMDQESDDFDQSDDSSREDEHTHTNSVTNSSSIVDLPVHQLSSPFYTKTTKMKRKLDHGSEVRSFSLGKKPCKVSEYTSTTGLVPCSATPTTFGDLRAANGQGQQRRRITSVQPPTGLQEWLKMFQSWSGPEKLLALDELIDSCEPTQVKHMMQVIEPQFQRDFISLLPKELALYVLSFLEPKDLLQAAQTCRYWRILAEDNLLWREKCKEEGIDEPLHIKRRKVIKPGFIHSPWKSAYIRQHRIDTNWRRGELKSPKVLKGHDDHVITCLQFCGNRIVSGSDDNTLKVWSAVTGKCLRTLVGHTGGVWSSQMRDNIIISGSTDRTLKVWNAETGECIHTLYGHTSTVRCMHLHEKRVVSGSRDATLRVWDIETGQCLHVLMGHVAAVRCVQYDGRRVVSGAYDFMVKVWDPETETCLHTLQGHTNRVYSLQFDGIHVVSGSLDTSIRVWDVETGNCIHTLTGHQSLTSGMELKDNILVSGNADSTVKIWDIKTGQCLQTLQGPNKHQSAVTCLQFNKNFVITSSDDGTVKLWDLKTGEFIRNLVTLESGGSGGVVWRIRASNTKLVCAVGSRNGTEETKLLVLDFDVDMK
TEAD-YAP block – TEAD-YAP interaction inhibition. HEK-TIYL cells, TEAD-Gal4/YAP UAS-luciferase luminescence. 1.4% of 640,000 active. inhibition, % at 9.12 µM; in the data active = inhibition above about 32%;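 note: 0% = median of test compound wells and 100% = reference inhibitor wells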
GPR151 confirm – human GPR151 activation, confirmation screen; GPR151 PathHunter beta-arrestin cells, luminescence, 90 min; % of EA-reagent control over plate median; activation, % at 11.2 µM; AID 1508609; shares compounds with GPR151 ag; 6,700 tested, under 10 active;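 active = mean percent activation across replicates above the confirmation screen cutoff of 4.91%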
GPR119 ag – GPR119 activation, counter-screen for GPR151 activators. shares compounds with GPR151 ag. GPR119 PathHunter beta-arrestin cells, luminescence, 90 min; 0 = compound-well median, 100 = enzyme-acceptor control. activation, % at 11.2 µM. 0.3% of 6,700 active. AID 1508611;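 active = mean percent activation in the counterscreen above 29.09%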;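 note: counterscreen on off-target GPR119 to flag nonselective hits from the GPR151 activator screen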
The depositor's hits bear a star; . = not tested or not shown; ! = a repeat was not active. An excerpt weighted towards active compounds, which were near 3.5% of everything screened.

SMILES	GPR151 ag	MITF inh	FBW7 act	TEAD-YAP block	GPR151 confirm	GPR119 ag
COc1ccccc1C(c1ccc(C)o1)c1ccc(C)o1	4	3	0	-4	.	.
CC(=O)c1ccc(NC(=O)C(=O)NC2CCCc3ccccc32)cc1 (centres undefined)	6.7*	5	0	-2	0	-4
CCOc1ccc(S(=O)(=O)Nc2ccccc2CC)cc1	2	11	0	16	.	.
CS(=O)(=O)N(CC(=O)Nc1ccc(Cl)c(C(F)(F)F)c1)C1CCCCC1	-1	-2	0	6	.	.
CN(C)c1ccc(CNC(C)(C)CO)cc1	5.1*	14	1	2	1	3
COc1cccc(-c2noc(CCC(=O)NC(C)C)n2)c1	5.6*	-5	0	-5	-2	-14
Cc1oc(-c2ccccc2)nc1C(=O)OCC(=O)c1ccc(NC(=O)CC(C)C)cc1	0	23	0	-9	.	.
C#C[C@]1(O)CC[C@H]2[C@@H]3CCC4=Cc5oncc5CC4(C)[C@H]3CCC21C (some centres undefined)	5.5*!	1	0	-15	1	-2
N#Cc1ccc(/C=N/NC(=O)CCc2ccccc2)cc1	6.0*	5	0	7	0	7
Cc1ccc(N(CC(=O)O)C2SC(=O)NC2=O)cc1 (centres undefined)	5.7*	13	0	2	2	1
O=C(CSc1nc(-c2ccc(Cl)cc2)cn1-c1ccccc1)Nc1ccccc1	0	15	0	2	.	.
O=C1CCCC2=C1C(c1ccc(O)c(Cl)c1)C1=C(CCCC1=O)O2	7.4*	-13	0	34*	0	1
O=C(Nc1ccccc1)c1ccc(N2C(=O)C3C4C=CC(C4)C3C2=O)cc1 (centres undefined)	5.0*	-1	0	-52	1	13
O=C(O)c1cccc(NC(=O)C2CCCN2S(=O)(=O)c2cccc3nsnc23)c1 (centres undefined)	2	-4	0	-2	.	.
O=C1NC2(CCc3ccccc3C2)C(=O)N1CN1CCN(Cc2ccc3c(c2)OCO3)CC1 (centres undefined)	8.3*	5	0	9	0	-1
COc1ccc(CCNc2cc(C)nc(NC3CCC(O)CC3)n2)cc1 (centres undefined)	6.8*	0	0	18	-1	-9
CC(=O)Nc1ccc(S(=O)(=O)N2CCCC(c3ncncc3-c3ccncc3)C2)cc1 (centres undefined)	1	1	0	-3	.	.
CC1(CCc2ccccc2)NC(=O)N(N)C1=O (centres undefined)	6.7*	-3	0	16	-1	-3
COc1ccc(S(=O)(=O)CCC(=O)Nc2ccccc2Br)cc1	9.4*	3	0	-9	0	-4
N#C/C(=C\c1cc(Cl)ccc1O)c1nc2ccccc2[nH]1	5.7*	8	0	-22	2	8
COCCn1c(C)cc2c(c1=O)C(c1ccc(Cl)cc1)C(C(=O)OC)=C(N)O2 (centres undefined)	0	-3	0	8	.	.
CCOC(=O)c1cnc2c(OC)cccc2c1Nc1cccc(OC)c1	2	8	0	15	.	.
COc1ccccc1NC(=O)CSc1nnc(COc2ccc(C)cc2)n1C	5.3*	9	0	5	-1	-6
COC(=O)c1ccc(C2NC(=O)NC(O)(C(F)(F)F)C2C(=O)c2ccc(F)cc2)cc1 (centres undefined)	6.2*	-7	0	-3	1	2
Cc1ccccc1Nc1c(C)c(C)nc2ncnn12	0	-6	0	-2	.	.
SMILES	GPR151 ag	MITF inh	FBW7 act	TEAD-YAP block	GPR151 confirm	GPR119 ag
Cc1cc(C)c2nc(/N=C/c3cc([N+](=O)[O-])cc([N+](=O)[O-])c3O)sc2c1	0	-9	0	-10	.	.
COCCOC(=O)c1c(C)oc2cc(C)c(NS(=O)(=O)c3cccs3)cc12	3	11	0	21	.	.
COc1ccc(-c2noc(CSc3nc(N)c(-c4ccccc4)c(=O)[nH]3)n2)cc1OC	5.7*	-11	0	6	0	-1
O=C(CCn1c(SCC(=O)Nc2ccc(F)cc2)nc2cc3c(cc2c1=O)OCO3)NCc1ccc2c(c1)OCO2	1	-7	0	11	.	.
COc1ccc(/C(C)=N/NC(=O)c2ccc(F)cc2)c(OC)c1	0	6	0	-55	.	.
CCCCCn1c(SCc2ccncc2)nc2cc(C(=O)NCc3cccc(Cl)c3)ccc2c1=O	5.1*	5	0	2	-1	-11
COc1ccc(C2CC(=O)N3CN(Cc4ccccc4)CSC3=C2C#N)cc1 (centres undefined)	5.8*	8	0	6	-1	-12
CCOc1ccccc1/C=C1\N=C(c2cccc(C)c2)OC1=O	9.7*	1	0	-11	-1	0
CCOc1ccc(-n2nc(C(=O)NCc3ccc(F)cc3)c3ccccc3c2=O)cc1	6.4*	1	0	0	0	1
CN(Cc1ccccc1)c1ccnc2c(-c3ccc(O)cc3)cnn12	5.0*	-7	0	73*	0	0
O=S(=O)(NCC(c1ccco1)N1CCc2ccccc21)c1ccc(F)cc1 (centres undefined)	9.1*	3	0	4	-1	-8
COCCn1c(C)cc2c(c1=O)C(c1ccc(Cl)cc1Cl)C(C(=O)OC)=C(N)O2 (centres undefined)	7.1*	10	0	0	1	-6
COc1ccc(N2C(SC)=NC(=Nc3ccc(C)cc3)C23CCC(C(C)(C)C)CC3)cc1 (centres undefined)	0	13	0	2	.	.
CC(=O)c1ccc(N2C(=O)C3C(C2=O)C2(CO)C=CC3(C)O2)cc1 (centres undefined)	5.5*	9	0	1	0	-5
COc1ccc(CN2CCN(Cc3ccc(Br)cc3)CC2)c(OC)c1	-2	36	-1	-13	.	.
Cc1ccc(CNC(=O)c2sccc2-n2cccc2)cc1	5.6*	16	0	2	0	7
O=C(NCCc1ccc(O)cc1)c1cnc(-c2ccc(N3CCOCC3)nc2)s1	5.1*	-2	0	0	-1	-4
COc1ccc(-c2nnc(SCC(=O)Nc3ccc(F)c(Cl)c3)o2)cc1	5.0*	-4	0	-46	0	-8
CN1CCN(CCCOc2cc(Cl)ccc2Cl)CC1	-2	7	0	-11	.	.
COc1cccc(NC2=NCC(=O)N2Cc2ccc(F)cc2)c1	6.0*	-5	0	-16	1	9
COc1ccc(C(=O)N/N=C(\C)CC(=O)NCc2ccco2)cc1	-1	24	1	-52	.	.
O=C(NCc1ccccc1Br)c1ccco1	6.1*	7	0	-3	-1	-10
COc1ccc(CC(=O)Nc2ccc(N(C)C)c3ccccc23)cc1	5.6*	16	0	-1	1	-3
O=C(COC(=O)c1ccc2c(c1[N+](=O)[O-])C(=O)c1ccccc1C2=O)NC1CC1	-5	18	0	11	.	.
